Measurements: PubChem BioAssay (NCATS)
Results filed as inconclusive are left out. Entries that show only a call come without a potency. Unmarked numbers belong to inactive results. Active and inactive are the calls of the source. The call rests on the fitted dose curve; in most records, active means well fitted curve in the direction sought with a large enough effect; inconclusive means small, poorly fitted or top-dose-only effect, or another doubt; inactive means no such curve, though single readings can be large; an effect the other way counts as inactive or inconclusive.

Experiments:
[1] = Primary qHTS for inhibitors of nuclear receptor binding SET domain protein 2 (NSD2) in an isogenic RCH-ACV NSD2 p.E1099K mutant (9B) (AID 1645876); settings: RCH-ACV NSD2 E1099K (9B) viability, CellTiter-Glo, 72 h; series mostly up to 44.9 µM
[2] = Primary qHTS for inhibitors of nuclear receptor binding SET domain protein 2 (NSD2) in an RCH-ACV wild type WT cells (2C) (AID 1645877); settings: RCH-ACV (leukaemia line) NSD2 WT (2C) viability, CellTiter-Glo, 72 h; series mostly up to 44.9 µM
Further: nearly all actives have a fitted effect of over 70% in size.
Potency means the concentration at half of the fitted maximal effect.

Structure (SMILES)	Potency [1]	Potency [2]	activity change, negative = viability loss [1]	activity change, negative = cell killing [2]
CC(=O)OC1C[C@@]2(C)[C@@H](CC[C@@H](C)[C@]23Cc2c(O)cc4c(c2O3)CNC4=O)C(C)(C)[C@@H]1O (stereo partly drawn)	inactive	inactive		
COc1ccc(/C=C/C(=O)O[C@@H]2[C@@H](O)[C@H](C)O[C@@H](O[C@H]3[C@@H]4C=CO[C@@H](O[C@H]5O[C@@H](CO)[C@H](O)[C@@H](O)[C@@H]5O)[C@@H]4[C@@]4(CO)O[C@@H]34)[C@@H]2OC(C)=O)cc1	inactive	inactive		
CCNC(=O)C1OC(n2cnc3c(N)nc(NCCc4ccc(CCC(=O)O)cc4)nc32)C(O)C1O (stereo not drawn)	inactive	inactive		
CC1(C)CC[C@]2(CO[C@@H]3O[C@H](CO)[C@@H](O)[C@H](O)[C@H]3O)[C@@H](O)C[C@]3(C)C(=CCC4[C@@]5(C)CC[C@H](O[C@@H]6O[C@H](CO[C@@H]7O[C@H](CO[C@@H]8OC[C@@H](O)[C@H](O)[C@H]8O)[C@@H](O)[C@H](O)[C@H]7O)[C@@H](O)[C@H](O)[C@H]6O)C(C)(C)C5CC[C@]43C)[C@@H]2C1 (stereo partly drawn)			-11.3% [at 9.23 µM]	-16% [at 9.23 µM]
O=C(O)c1cn(C2CC2)c2cc(N3C[C@@H]4C[C@H]3CN4)c(F)cc2c1=O	inactive	inactive		
CC1=CC(=O)CC2C1(O)CCC(C)C21CC(c2ccoc2)OC1=O (stereo not drawn)	inactive	inactive		
CC1OC(OC2C(O)C(OC3CCC4(C)C(CCC5(C)C4CC=C4C6CC(C)(COC7OC(CO)C(O)C(O)C7O)CC(O)C6(C)CCC45C)C3(C)C)OC(C(=O)O)C2O)C(O)C(O)C1OC1OCC(O)C(O)C1O (stereo not drawn)			-10.7% [at 9.23 µM]	-2.6% [at 9.23 µM]
C/C(=C\CC[C@@H](C)[C@H]1CC(O)[C@@]2(C)C3CC[C@H]4C(C)(C)[C@@H](OC5OCC(O)C(O)C5OC5OC(CO)C(O)C(O)C5O)CC[C@@]45C[C@@]35CC(O)[C@]12C)C(=O)O (stereo partly drawn)	inactive	inactive		
CCOc1cc(C)c(Cl)cc1S(=O)(=O)n1cnc2ccccc21	inactive	inactive		
C=CC/C=C\C/C=C\CCCCCCCc1cccc(O)c1C(=O)O	inactive	inactive		
C=C1C[C@]23C[C@H]1CC[C@H]2[C@@]12CC[C@H](O)[C@@](C)(C(=O)O1)[C@H]2[C@@H]3C(=O)O	inactive	inactive		
C[C@H](Nc1ncnc2nc[nH]c12)c1cc2ccc(F)cc2nc1-c1ccccn1	0.833 µM (active)	1.18 µM (active)		
CC1(C)CC2C=C(C(=O)O)C3COC(=O)C(O)(CO)C23C1 (stereo not drawn)	inactive	inactive		
C=CC(C)(C)c1[nH]c2ccccc2c1C[C@@H]1NC(=O)[C@H](Cc2c[nH]c3ccccc23)NC1=O	inactive	inactive		
CC1=C(COC2OC(CO)C(O)C(O)C2O)C(C(CO)C(=O)O)CC1 (stereo not drawn)	inactive	inactive		
CC(C(O)/C=C/C(C)(C)O)C1CCC2(C)C3C(=O)C=C4C(CCC(O)C4(C)C)C3(C)CCC12C (stereo not drawn)	inactive	inactive		
O=S(=O)(c1ccc(S(=O)(=O)n2cnc3ccccc32)cc1)N1CCCCCC1	inactive	inactive		
NC(=O)[C@H](O[C@@H]1O[C@H](CO)[C@@H](O)[C@H](O)[C@H]1O)c1ccccc1	inactive	inactive		
CC(=O)C=C=C1C(C)(C)CC(O[C@@H]2O[C@H](CO)[C@@H](O)[C@H](O)[C@H]2O)CC1(C)O (stereo partly drawn)	inactive	inactive		
O=C1NC(=O)C(c2cn(-c3ccccc3)nc2-c2ccc(F)cc2)N1 (stereo not drawn)	inactive	inactive		

Structure (SMILES)	Potency [1]	Potency [2]	activity change, negative = viability loss [1]	activity change, negative = cell killing [2]
CC1=CC2C(CC1OC1OC(CO)C(O)C(O)C1O)C(C)CC(=O)C2C(C)C (stereo not drawn)	inactive	inactive		
O=C(/C=C/c1ccc(O)cc1)OC1[C@H](O)CC(O)(C(=O)O)C[C@H]1O (stereo partly drawn)	inactive	inactive		
C=C(CCC1=C(C)[C@H]2[C@H](CC3[C@@H]4CC=C5C[C@@H](O)C[C@@H](O)[C@]5(C)C4[C@H](O)C[C@@]32C)O1)CO[C@@H]1O[C@H](CO)[C@@H](O)[C@H](O)[C@H]1O (stereo partly drawn)	0.483 µM (active)	0.963 µM (active)		
O=C(O[C@H]1[C@@H]2C[C@@H]3OC[C@](O)([C@@H]1Cl)[C@H]2C(O[C@@H]1O[C@H](CO)[C@@H](O)[C@H](O)[C@H]1O)O3)c1ccc(O)c(O)c1 (stereo partly drawn)	inactive	inactive		
COc1cc(Br)c(Nc2nc(-c3c(C)nc4ncccn34)cs2)c(Br)c1	1.45 µM (active)	2.05 µM (active)		
CC(=O)N1CCc2ccc(O)c(OC3OC(COC4OCC(O)(CO)C4O)C(O)C(O)C3O)c2C1Cc1ccc(O)cc1 (stereo not drawn)	inactive	inactive		
C=CC1(C)CC(OC(=O)/C(C)=C\COC(C)=O)C(C(=C)C(=O)O)C(O)C1C(=C)CO (stereo not drawn)	inactive	inactive		
CC(C)c1cc(C(=O)N2CC[C@H](NC(=O)C3CC3)C2)n[nH]1	inactive	inactive		
CC1OC(OC2C(C)OC(OC3C(O)C(CO)OC(O[C@H]4CC[C@@]5(C)C(CC[C@]6(C)C5CC=C5C7[C@@H](C)[C@H](C)CC[C@]7(C(=O)O)CC[C@]56C(=O)O)C4(C)C)C3O)C(O)C2O)C(O)C(O)C1O (stereo partly drawn)			-0.763% [at 9.23 µM]	-0.67% [at 9.23 µM]
C=C1CCC2C(C)(C(=O)O)CCCC2(C)C1CC/C(=C\CO)CO (stereo not drawn)	inactive	inactive		
C/C=C/C=C/C(=O)N1CC[C@]23c4ccccc4N[C@H]4N(C)c5cccc6c5[C@@]42CCN([C@H]6C2OC2(C)C)[C@H]13 (stereo partly drawn)	inactive	inactive		
C=CC(=O)N1CCN(C(=O)CNc2cc(I)c(Cl)cc2O)CC1	5.15 µM (active)	5.15 µM (active)		
C=C(C(=O)OC)C1C(O)CC2(C)C(O)CCC(=O)C2C1O (stereo not drawn)	inactive	inactive		
CCCC(=O)NCCc1csc(-c2ccc(Cl)cc2)n1	12.9 µM (active)	18.3 µM (active)		
COC(=O)CC(O)C1OC(c2ccccc2)C(O)C1O (stereo not drawn)	inactive	inactive		
CC(C)C(C#N)O[C@@H]1O[C@H](CO[C@@H]2O[C@@H](C)[C@H](O)[C@@H](O)[C@H]2O)[C@@H](O)[C@H](O)[C@H]1O (stereo partly drawn)	inactive	inactive		
COC(=O)C1=COC(OC2OC(CO)C(O)C(O)C2O)C2C1C=CC2(O)CO (stereo not drawn)	inactive	inactive		
CNS(=O)(=O)c1ccccc1Nc1nc(Nc2ccc(N3CCN(C)CC3)cc2OC)ncc1Cl	0.578 µM (active)	0.649 µM (active)		
C/C1=C\CCC(C)CCO[C@@H]2O[C@H](CO[C@@H]3OC[C@H](O)[C@H](O)[C@H]3OC1=O)[C@@H](O)[C@H](O)[C@H]2O (stereo partly drawn)	inactive	inactive		
COc1ccc(C2(O)c3ccccc3NC(=O)C2O)cc1 (stereo not drawn)	inactive	inactive		

Structure (SMILES)	Potency [1]	Potency [2]	activity change, negative = viability loss [1]	activity change, negative = cell killing [2]
COc1ccc2nc(S(=O)(=O)Cc3ncc(C)c(OC)c3C)[nH]c2c1	inactive	inactive		
CC[C@@H](O)C[C@@H]1C(C)=C[C@@H]2CCCC[C@@H]2[C@@]1(C)C(=O)O	inactive	inactive		
COC(=O)[C@@H](O)[C@H]1[C@@]2(C)CC3(O)[C@@H](C(=O)[C@H]2O)[C@]24O[C@]25CC(=O)O[C@@H](c2ccoc2)[C@]5(C)CCC4[C@]13C (stereo partly drawn)	inactive	inactive		
CC/C=C\[C@H](O)[C@H](O)C1=C(C)C(=O)[C@]2(O1)C(=O)N[C@@](OC)(C(=O)c1ccccc1)[C@@H]2O	inactive	inactive		
COc1cc(O)cc(/C=C/c2ccc(O[C@@H]3O[C@H](CO)[C@@H](O)[C@H](O)[C@H]3O)cc2)c1	8.93 µM (active)	7.96 µM (active)		
CC1(C)CC2C(O)c3cocc3CC(C)(O)C2C1 (stereo not drawn)	inactive	inactive		
CC(C)C(C(=O)N(C)C(C)C(N)=O)N(C)C(=O)C1CCCN1C(=O)/C=C/C=C/C(O)C(C)O (stereo not drawn)	inactive	inactive		
CC/C=C\C/C=C\C/C=C\CCCCCCCC(=O)OCC(O)COC1OC(CO)C(O)C(O)C1O (stereo not drawn)	inactive	inactive		
C=C(C)C1CC[C@]2(C(=O)O)CC[C@]3(C(=O)O)[C@H](CCC4[C@@]5(C)CC[C@H](O)C(C)(C)C5CC[C@]43C)C12 (stereo partly drawn)	inactive	inactive		
C[S+](CC[C@H](N)C(=O)[O-])C[C@H]1O[C@@H](n2cnc3c(N)ncnc32)[C@H](O)[C@@H]1O (stereo partly drawn)	inactive	inactive		
CC1(C)CCC2(C(=O)OC3OCC(O)C(O)C3O)CCC3(C)C(=CCC4C5(C)CC(O)C(OC6OC(COC7OCC(O)C(O)C7O)C(O)C(O)C6O)C(C)(C)C5CCC43C)C2C1 (stereo not drawn)			-10.4% [at 9.23 µM]	-0.57% [at 9.23 µM]
CCOC(=O)C(CCc1ccccc1)NC1CSC(c2cccs2)CN(CC(=O)O)C1=O (stereo not drawn)	inactive	inactive		
O=C(c1ccc2nccnc2c1)N1CCCCC1	inactive	inactive		
CC(=O)C1=CCC2C3CCC4CC(O[C@@H]5O[C@H](CO)[C@@H](O[C@@H]6O[C@@H](C)[C@H](O)[C@@H](O)[C@H]6O)[C@H](O)[C@H]5O[C@@H]5O[C@H](CO)[C@@H](O)[C@H](O)[C@H]5O)CCC4(C)C3CCC12C (stereo partly drawn)	inactive	inactive		
C=CC1C(OC2OC(CO)C(O)C(O)C2O)OC=C2C(=O)N3C(C(=O)O)Cc4c([nH]c5ccccc45)C3CC21 (stereo not drawn)	inactive	inactive		
NC(=O)[C@H]1CCS[C@@H]2C[C@]3(CCCN3C(=O)Cc3ccc(NC(=O)COc4ccc(Cl)cc4Cl)cc3)C(=O)N12	7.42 µM (active)	5.25 µM (active)		
CC/C=C\CCO[C@@H]1O[C@H](CO[C@@H]2OC[C@H](O)[C@H](O)[C@H]2O)[C@@H](O)[C@H](O)[C@H]1O	inactive	inactive		
COC1C(CO)OC(n2cnc3c(=O)[nH]cnc32)C1O (stereo not drawn)	inactive	inactive		
C[C@@H]1CC[C@]2(C(=O)O[C@@H]3O[C@H](CO)[C@@H](O)[C@H](O)[C@H]3O)CC[C@]3(C)C(=CCC4[C@@]5(C)C[C@@H](O)[C@H](O)[C@](C)(C(=O)O)C5CC[C@]43C)[C@@H]2[C@]1(C)O (stereo partly drawn)	inactive	inactive		
